According to PubChem BioAssay AID2530 (National Center for Advancing Translational Sciences (NCATS), 2010):
Inconclusive results are not listed. A number with no mark means an inactive call. Active and inactive are the calls of the source. The call rests on the fitted dose curve; in most records, active means well fitted inhibition curve with a large enough effect; inconclusive means small, poorly fitted or top-dose-only effect; inactive means flat fitted curve, though single readings scatter.

target: Luciferin 4-monooxygenase (Photuris pensylvanica) (UniProt Q27757); assay: Secondary Assay for Luciferase (Kinase-Glo TM) Inhibition Counterscreen; conditions: Kinase-Glo luciferase enzyme, luminescence; series mostly up to 58.1 µM; activity, negative = inhibition: at the top concentration;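 on activity, negative = inhibition: 0% = DMSO only and -100% = 40 µM SIB 1757 full inhibition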
Method in brief: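 Inhibition was fitted with the Hill equation after normalizing luminescence to DMSO (basal) and 40 uM SIB 1757 (full inhibition). Kinase-Glo luciferase ran for 8 min at room temperature in imidazole buffer pH 7.2 with KCl, MgCl2 and 10 uM ATP.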
Potency means the concentration at half of the fitted maximal effect.

SMILES	activity, negative = inhibition [%]	Potency
O=C1c2ccccc2C(=O)N1c1ccccc1O	-2.87	–
Cc1ccc(NS(=O)(=O)c2cc3c(cc2Cl)CCC(=O)N3)cc1C	-0.531	–
O=C1CCc2cc(S(=O)(=O)Nc3ccc(Cl)cc3)ccc2N1	-2.19	–
COc1cccc(NS(=O)(=O)c2ccc3c(c2)CCC(=O)N3)c1	0.18	–
Fc1ccc(-c2nc3n(n2)Cc2ccccc2-3)cc1	–	7.3 µM (active)
Cn1c(-c2ccc(Br)o2)nc2ccccc21	–	10.3 µM (active)
COc1ccc(-c2cn3ccc(C)cc3n2)cc1	–	8.19 µM (active)
Cc1ccnc(NC(=O)c2ccc3c(c2)OCO3)c1	–	11.6 µM (active)
O=C1c2ccccc2C(=O)N1c1ccc(Cl)cc1	0.194	–
Cc1cccc(OC2=NS(=O)(=O)c3ccccc32)c1	-3.94	–
O=C(Nc1ccc2c(c1)OCCO2)c1ccccn1	–	18.3 µM (active)
O=C1c2ccccc2C(=O)N1c1cccc2cccnc12	-0.904	–
Cc1ccc(NS(=O)(=O)c2ccc(N3CCCC3=O)cc2)cc1C	-2.22	–
COc1cc(F)c(S(=O)(=O)N2CCCN(S(=O)(=O)c3cccc(N)c3)CC2)c(F)c1	-0.216	–
COc1ccccc1OC1=NS(=O)(=O)c2ccccc21	-0.0267	–
Cc1ccc(NS(=O)(=O)c2ccc3ccccc3c2)cc1C	1.5	–
O=c1[nH]c2ccccc2n2c(-c3ccccc3)nnc12	-2.79	–
Cc1occc1C(=O)O/N=C(\N)c1ccccc1	–	6.51 µM (active)
O=C1CCc2cc(S(=O)(=O)NCc3ccccc3)ccc2N1	-4.55	–
Cc1ccccc1NS(=O)(=O)c1ccc2c(c1)CCC(=O)N2	0.467	–
